Assay results taken from ChEMBL document CHEMBL3433997, “St. Jude Leishmania screening dataset” (2016).

Assays:
Type in all cases: functional
[1] = target: Solute carrier family 2, facilitated glucose transporter member 1 (Homo sapiens) (UniProt P11166); assay: ST_JUDE_LEISH: Cytotoxicity at 2uM final concentration against transgenic Leishmania Mexicana promastigotes LmGLUT1 that are glucose transport deficient and complemented with the human glucose transporter GLUT1. Activity is measured by DNA content using SYBR green in vitro
Solute carrier family 2, facilitated glucose transporter member 1 (Homo sapiens), sequence (P11166 whole entry): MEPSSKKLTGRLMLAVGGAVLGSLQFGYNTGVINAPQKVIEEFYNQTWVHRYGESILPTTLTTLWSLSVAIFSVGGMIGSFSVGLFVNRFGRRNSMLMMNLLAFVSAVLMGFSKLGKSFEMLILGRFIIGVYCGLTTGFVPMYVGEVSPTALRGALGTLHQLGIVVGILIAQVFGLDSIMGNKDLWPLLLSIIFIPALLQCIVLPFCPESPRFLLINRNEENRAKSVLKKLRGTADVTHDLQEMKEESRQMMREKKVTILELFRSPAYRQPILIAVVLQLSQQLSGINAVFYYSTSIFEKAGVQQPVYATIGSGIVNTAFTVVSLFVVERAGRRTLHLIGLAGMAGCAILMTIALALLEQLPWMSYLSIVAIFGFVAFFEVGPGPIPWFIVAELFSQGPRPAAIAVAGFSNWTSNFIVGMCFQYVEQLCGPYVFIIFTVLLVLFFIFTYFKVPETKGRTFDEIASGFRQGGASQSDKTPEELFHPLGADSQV

[2] = target: Hexose transporter 1 (Plasmodium falciparum) (UniProt O97467); assay: ST_JUDE_LEISH: Cytotoxicity at 2uM final concentration against transgenic Leishmania Mexicana promastigotes LmPfHT that are glucose transport deficient and complemented with the Plasmodium falciparum hexose transporter. Activity is measured by DNA content using SYBR green in vitro
[3] = target: Glucose transporter (Leishmania mexicana) (UniProt O61059); assay: ST_JUDE_LEISH: Cytotoxicity at 2uM final concentration against transgenic Leishmania Mexicana promastigotes LmGT2 that are glucose transport deficient and complemented with the L. Mexicana glucose transporter 2. Activity is measured by DNA content using SYBR green in vitro

## CCOc1ccc(-c2nc(NC(=O)CS(=O)(=O)c3ccccc3)sc2C)cc1
[1]
  inhibition: 2.75%
[2]
  inhibition: 2.62%
[3]
  inhibition: 1.8%

## CCN(CC)CCNC(=O)c1ccc(Nc2ncc([N+](=O)[O-])c(Nc3ccccc3OC)n2)cc1
[1]
  inhibition: 4.77%
[2]
  inhibition: 4.91%
[3]
  inhibition: 3.73%

## COC(=O)CCn1c(C2CCN(CC3CCC(NC(=O)/C=C/c4ccc(Cl)c(Cl)c4)CC3)CC2)nc2ccccc21 (stereo not drawn)
[1]
  inhibition: 0.97%
[2]
  inhibition: 2.03%
[3]
  inhibition: 3.04%

## Cc1cc(N[C@@H](C)C(=O)Nc2ccccc2)nc(NCCc2ccc(F)cc2)n1
[1]
  inhibition: 2.77%
[2]
  inhibition: 4.77%
[3]
  inhibition: 1.18%

## COc1cccc(-c2cccc(-c3ccc(NC(=O)c4ccc([N+](=O)[O-])o4)cc3)n2)c1
[1]
  inhibition: 66.2%
[2]
  inhibition: 59.8%
[3]
  inhibition: 23.3%

## COc1ccc(S(=O)(=O)N(CCCN2CCN(C)CC2)Cc2csc(-c3ccc(CNCc4ccccc4)cc3)n2)cc1
[1]
  inhibition: -1.13%
[2]
  inhibition: 2.47%
[3]
  inhibition: 1.67%

## C[C@@]12C[C@@H](Nc3nc(NCCc4ccc(O)cc4)nc(N4CCNCC4)n3)C[C@@H](C1)c1cccc(Cl)c1O2
[1]
  inhibition: -1.38%
[2]
  inhibition: -1.84%
[3]
  inhibition: 2.14%

## CC(C)n1nc(C(=O)N2CCN(c3ccccc3)CC2)c2ccccc2c1=O
[1]
  inhibition: 1.27%
[2]
  inhibition: -0.42%
[3]
  inhibition: -0.69%

## CC1CCN(c2nc(C(=O)Nc3ccc(F)cc3C(F)(F)F)c(C(C)C)s2)CC1
[1]
  inhibition: 1.3%
[2]
  inhibition: 2.16%
[3]
  inhibition: 2.29%

## COc1ccc(OCc2ccccn2)c(C2CCN(CCCCNC(=O)c3ccc(NC(=O)c4ccc(Cl)cc4)cc3)CC2)c1
[1]
  inhibition: 1.01%
[2]
  inhibition: -4.32%
[3]
  inhibition: -2.76%

## CCCC1(NC[C@@H](O)[C@H](Cc2ccccc2)NC(=O)c2cc(NCC)cc(N3CCCCS3(=O)=O)c2)CCCC1
[1]
  inhibition: 4.97%
[2]
  inhibition: 5.31%
[3]
  inhibition: 3.48%

## COC(=O)c1cccc(N2CCN(CCCNC(=O)/C(=C/C=C/c3cc4cc(Cl)c(Cl)cc4[nH]3)OC)CC2)c1
[1]
  inhibition: 2.24%
[2]
  inhibition: 0.95%
[3]
  inhibition: -1.57%

## COc1ccc(C(=O)C2CCN(CCCCNC(=O)c3ccc(NC(=O)c4cc(Cl)cc(Cl)c4)cc3)CC2)cc1
[1]
  inhibition: 3.02%
[2]
  inhibition: 4.08%
[3]
  inhibition: 2.05%

## CC(C)N1CCC(NCc2ccc(-c3ccc(Cl)cc3)cc2)CC1
[1]
  inhibition: 11.6%
[2]
  inhibition: 13.6%
[3]
  inhibition: 10.2%

## Cc1nc2c(Nc3nc(-c4ccncc4)cs3)ncnc2n1-c1ccccc1Cl
[1]
  inhibition: 45.1%
[2]
  inhibition: 38.8%
[3]
  inhibition: 13.4%

## CCCCNC(=O)c1cc(CNC2CCCCC2)ccc1-c1cccc(CNCc2ccc(-c3ccccc3)cc2)c1
[1]
  inhibition: 5.94%
[2]
  inhibition: 5.46%
[3]
  inhibition: 2.67%

## Cc1cccc(-n2c(Nc3ccc(C)c(Cl)c3)nc3ccc(S(=O)(=O)NC(C)C(C)C)cc32)c1 (stereo not drawn)
[1]
  inhibition: 2.71%
[2]
  inhibition: 1.5%
[3]
  inhibition: -0.08%

## CC(C)n1c(CC2CCN(CC3CCN(C(=O)/C=C/c4ccc(Cl)c(Cl)c4)CC3)CC2)nc2ccccc21
[1]
  inhibition: -1.74%
[2]
  inhibition: -2.38%
[3]
  inhibition: -2.53%

## COc1c(C2CCN(CCCCNC(=O)c3ccc(-c4ccc(Cl)cc4)c(O)c3)CC2)ccc2c1CCCC2
[1]
  inhibition: 2.96%
[2]
  inhibition: 2.6%
[3]
  inhibition: 0.11%

## Cc1cccc2nc(-c3ccc(-c4cccc(CN5CCCCC5)c4)s3)[nH]c12
[1]
  inhibition: 5.63%
[2]
  inhibition: 5.12%
[3]
  inhibition: 1.81%

## COc1ccc(NC(=O)[C@H](CC(C)C)Nc2cc(C)nc(NCCc3ccccc3)n2)cc1
[1]
  inhibition: 3.57%
[2]
  inhibition: 3.69%
[3]
  inhibition: 1.94%

## O=C1CCCN1CCCNCc1cccc(-c2ccc(-c3nc4ccccc4[nH]3)s2)c1
[1]
  inhibition: -0.73%
[2]
  inhibition: 0.07%
[3]
  inhibition: -0.46%

## CON=C1CCC(Cn2ccnc2)(c2ccc(Cl)cc2Cl)CC1 (stereo not drawn)
[1]
  inhibition: 7.4%
[2]
  inhibition: 2.3%
[3]
  inhibition: 4.22%

## Cc1c(CNCCCNc2cc(=O)c3ccccc3[nH]2)sc(C(F)F)c1Br
[1]
  inhibition: -0.36%
[2]
  inhibition: -0.4%
[3]
  inhibition: -1.09%

## Cc1cc(NC(=O)NCCN2CCC(NS(=O)(=O)c3ccccc3Cl)C2)c2ccccc2n1 (stereo not drawn)
[1]
  inhibition: -2.1%
[2]
  inhibition: 1.02%
[3]
  inhibition: 8.99%

## Cc1cccc2nc(-c3ccc(-c4cccc(NC(=O)c5cncn5C)c4)cc3)[nH]c12
[1]
  inhibition: 5.73%
[2]
  inhibition: 5.37%
[3]
  inhibition: 5.41%

## CCN(CC)CCCC(C)Nc1c(-c2ccc(C)cc2)cnc2ccccc12 (stereo not drawn)
[1]
  inhibition: 9.89%
[2]
  inhibition: 7.44%
[3]
  inhibition: 8.1%

## O=C(Nc1cccc(CN2CCCN(Cc3ccccc3)CC2)c1)c1ccc(-c2ccccc2)cc1
[1]
  inhibition: 3%
[2]
  inhibition: 4.14%
[3]
  inhibition: -0.61%

## Cc1cccc2nc(-c3cccc(-c4cccc(NC(=O)c5ccncc5)c4)c3)[nH]c12
[1]
  inhibition: 3.32%
[2]
  inhibition: 3.01%
[3]
  inhibition: 4.27%

## O=C(Nc1cc(Cl)ccc1O)c1cc(-c2ccccc2O)no1
[1]
  inhibition: -2.41%
[2]
  inhibition: -2.61%
[3]
  inhibition: -2.64%

## COc1ccc(C2CC(=O)C3=C(C2)NC(C)=C(C(=O)OC(C)C)C3c2ccc(O)cc2)cc1OC (stereo not drawn)
[1]
  inhibition: 8.55%
[2]
  inhibition: 8.07%
[3]
  inhibition: 5.45%
